Source: PubChem BioAssay (National Center for Advancing Translational Sciences (NCATS))
IL-1B inflam inh: qHTS for Inhibitors of Inflammasome Signaling: IL-1-beta AlphaLISA Primary Screen | THP-1 LPS/ATP IL-1B secretion, AlphaLISA, 16 h; hits give low values | activity change, % at 57.5 µM | AID 743279, 2014 | 4.7% of 360,000 active; in the data active = activity change below about -50%; inconclusive = mostly about -30% to -49%
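Secreted IL-1B measured by AlphaLISA bead assay after 16 h compound exposure of THP-1 cells; compounds (final up to 57.5 uM) added 1 h before LPS (250 ng/mL) and ATP (1.25 mM) stimulation; lower signal means less secretion.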
TDP1 cell noCPT: qHTS for Inhibitors of human tyrosyl-DNA phosphodiesterase 1 (TDP1): qHTS in cells in absence of CPT; 15% of 420,000 active; Potency, µM (top dose mostly 46.2 µM), for inactives: at the highest dose activity change, negative = growth inhibition, most hits filed as inhibitors; DT40 Tdp1-/- hTDP1 cells, no CPT, ATP luminescence, 48 h; AID 686978, 2013; note: potency is the fitted concentration of half-maximal effect; nearly all actives have a fitted effect of over 55% in size
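Chicken DT40 Tdp1-/- cells complemented with human TDP1, screened without camptothecin (DMSO vehicle only), 400 cells/well. Compounds pin-transferred, cells incubated at 37 °C for at least 48 hr. Growth read as ATP-dependent luminescence (CellTiter-Glo, 30 min at RT).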
HT1080 IDH1KD tx: qHTS for induction of synthetic lethality in tumor cells producing 2HG: qHTS for the HT-1080-IDH1KD cell line | HT-1080 IDH1 knockdown viability, ATP luminescence, 48 h | Potency, µM (titrated, usually from 46.1 µM), inactives show top-dose activity, negative = toxicity, actives largely listed as cytotoxic | 2% of 360,000 active;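 note: potency is the fitted concentration of half-maximal effect; 0% = DMSO wells and -100% = cell-free medium wells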
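HT-1080-IDH1KD cells (IDH1 knocked down), 750/well in RPMI with 5% FBS, treated with compound 48 h at 37 degrees C. Viability by CellTiter-Glo luminescence, normalised to DMSO and no-cell wells; concentration-response curves classed.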
TDP1 cell CPT: qHTS for Inhibitors of human tyrosyl-DNA phosphodiesterase 1 (TDP1): qHTS in cells in presence of CPT. chicken DT40 Tdp1-/-;hTDP1 cells + 20 nM CPT, ATP luminescence, 48 h. Potency, µM (titrated, usually from 46.2 µM), without a hit: top-dose activity change, negative = growth inhibition, hits mostly inhibitors. 12% of 420,000 active; note: potency is the fitted concentration of half-maximal effect; nearly all actives have a fitted effect of over 55% in size
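Cell growth measured by CellTiter-Glo luminescence after a minimum 48 h, 37 C compound exposure with 20 nM CPT in Tdp1-knockout DT40 cells stably expressing hTDP1, seeded 400/well; qHTS titration format.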
ALOX12 inh: Primary qHTS assay for inhibitors of human arachidonate 12S-lipoxygenase (ALOX12): Round 2; Polyunsaturated fatty acid lipoxygenase ALOX12 (Homo sapiens), P18054; purified 12hLO, xylenol orange hydroperoxide absorbance; Potency, µM (doses to about 108 µM), without a hit: at the highest dose activity change, negative = inhibition, actives largely listed as inhibitors; 1.1% of 580,000 active; AID 1671190, 2021; note: potency is the fitted concentration of half-maximal effect
Target sequence (P18054 whole entry, looked up): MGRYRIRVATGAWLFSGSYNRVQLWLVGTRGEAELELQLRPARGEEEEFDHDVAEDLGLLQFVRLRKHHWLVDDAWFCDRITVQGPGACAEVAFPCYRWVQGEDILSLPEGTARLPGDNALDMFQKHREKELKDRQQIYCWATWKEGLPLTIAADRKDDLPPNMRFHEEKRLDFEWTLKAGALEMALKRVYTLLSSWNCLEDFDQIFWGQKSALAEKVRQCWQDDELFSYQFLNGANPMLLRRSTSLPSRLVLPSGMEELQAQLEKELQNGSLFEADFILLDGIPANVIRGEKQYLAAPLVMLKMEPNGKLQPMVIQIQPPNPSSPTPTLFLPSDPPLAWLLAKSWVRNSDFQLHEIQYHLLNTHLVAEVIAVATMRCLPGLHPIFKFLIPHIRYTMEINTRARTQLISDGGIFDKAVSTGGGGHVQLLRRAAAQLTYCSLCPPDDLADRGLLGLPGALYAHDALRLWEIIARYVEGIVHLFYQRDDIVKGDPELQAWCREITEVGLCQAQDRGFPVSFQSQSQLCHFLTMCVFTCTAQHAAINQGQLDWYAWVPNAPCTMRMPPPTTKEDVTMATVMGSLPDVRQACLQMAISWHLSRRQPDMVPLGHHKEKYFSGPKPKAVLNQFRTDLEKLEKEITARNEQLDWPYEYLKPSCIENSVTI
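Purified human 12hLO at 150 nM in 25 mM Hepes, 0.01% Triton X-100, pH 7.0, preincubated 15 min at room temperature with compound. Reaction started with 40 uM arachidonic acid, 30 min at room temperature. Hydroperoxide measured by Fe-xylenol orange, 573/405 nm absorbance ratio.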
HT1080-NT tox: qHTS for induction of synthetic lethality in tumor cells producing 2HG: qHTS for the HT-1080-NT fibrosarcoma cell line; HT-1080-NT fibrosarcoma viability, CellTiter-Glo ATP luminescence, 48 h; Potency, µM (top dose mostly 46.1 µM), inactives show at the highest dose activity, negative = less viability, hits mostly cytotoxic; 1.6% of 360,000 active;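 note: NT is the 2HG producing partner of a matched IDH1 knockdown line; potency is the fitted concentration of half-maximal effect; 0% = DMSO-treated cells and -100% = media-only wells without cells; nearly all actives have a fitted effect of over 55% in size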
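A 48-hour cytotoxicity screen used HT-1080-NT cells plated 2 hours before compound delivery. ATP-based CellTiter-Glo luminescence measured viability, normalized to DMSO and no-cell controls.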
An asterisk follows results filed as active; ? = inconclusive; · = no result shown; [ ] = remark or other dose. The sample as a whole holds a higher share of hits than the screen did. Unless noted, calls come from the whole dose curve; as a rule, active = well fitted curve in the direction sought with a large enough effect; inconclusive = small, poorly fitted or top-dose-only effect, or another doubt; inactive = no such curve, though single readings can be large; an effect the other way counts as inactive or inconclusive. Unless noted, % is set by controls: 0 for no effect and ±100 for the full control effect.

SMILES	IL-1B inflam inh	TDP1 cell noCPT	HT1080 IDH1KD tx	TDP1 cell CPT	ALOX12 inh	HT1080-NT tox
O=C(NCCC1=CCCCC1)c1ccc(Cn2ccn3nc4c(c3c2=O)CCCC4)cc1	·	·	·	·	18%	·
c1ccc(CCNc2ccnc3cc4ccccc4cc23)cc1	-102*	7.3µM*	21µM*	5.8µM*	?	18µM*
Cn1c(NN)nc2sc3c(c2c1=O)CC(C)(C)OC3	46	?	13µM*	?	4%	?
COc1ccc(CN2C=C(C(=O)OCc3noc(C4CCCC4)n3)C(C)=NS2(=O)=O)cc1	·	·	·	·	16%	·
O=C(CN1CCN(c2cccc(C(F)(F)F)c2)CC1)NCc1ccccc1	-55*	?	-13%	-9%	0%	-3%
O=C1CO[C@H]2CN(Cc3ncc[nH]3)C[C@H]2N1Cc1ccccc1	·	·	·	·	131%[176 µM]	·
O=C(N/N=C/c1ccccc1OCc1ccccc1Cl)c1cccnc1	49	23µM*	-2%	?	23%	?
COc1ccc(OC)c(CCNC(=O)C(C)n2c(C)c3cnn(-c4ccccc4)c(=O)c3c2C)c1 (centres undefined)	·	?	·	21µM*	-14%	·
CCOc1ccccc1CN1CCCC12Cc1ccccc1CNC2=O (centres undefined)	·	·	·	·	2%[6.33 µM]	·
COc1ccc(C(=O)/C=C2/C(=O)Nc3ccccc32)cc1OC	-82*	4.1µM*	-10%	16µM*	-20%	-9%
CCc1ccc(N(C(=O)c2ccco2)C(C(=O)NC2CCCC2)c2ccco2)cc1 (centres undefined)	?	16µM*	-18%	?	-10%	-20%
OCCCNc1ncnc2c1ncn2[C@H]1CN(Cc2ccc(-c3ccccc3)cc2)C[C@@H](CO)O1	63	21µM*	-20%	15µM*	6%	-17%
COc1ccccc1NS(=O)(=O)c1cc(NC(=O)c2ccc(NC(C)=O)cc2)ccc1N1CCOCC1	-2	5.8µM*	3%	2.3µM*	?	2%
CC(=O)Nc1ccc(NC(=O)CN2C(=O)NC3(CCOCC3)C2=O)cc1	·	·	·	·	19%	·
Cc1cc(Br)ccc1NC(=O)CSc1nc2cc([N+](=O)[O-])ccc2o1	·	·	·	·	18µM*	·
COc1cc2nc(/C=C/c3cc(OC)c(OC)c(OC)c3)sc2cc1SC	-26	5.8µM*	?	5.8µM*	-30%	?
CCCNC(=O)C1(C)CCN(Cc2ccc(OCc3ccccc3)cc2)C1 (centres undefined)	-21	18µM*	-6%	23µM*	?	-28%
CCc1ccccc1NC(=O)CSc1nnc2[nH]c(=O)c(Cc3ccc(C)cc3)nn12	·	·	·	·	0%	·
N#Cc1c(N)n[nH]c1CCCNC(=O)c1cc(-c2cccs2)nc2ccccc12	·	·	·	·	1%	·
COc1cc(C(=O)NCC(c2ccco2)N2CCc3ccccc32)cc(OC)c1OC (centres undefined)	0	9.2µM*	-5%	?	?	-18%
COC(=O)c1ccc(NC(=O)c2ccc3nc(C)sc3c2)cc1	34	-1%	-13%	-6%	1%	-12%
